# Screens: PubChem BioAssay, Broad Institute
# Most compounds without a hit are left out; they make up all but 3.4% or so of the library.
# HSF1 activator: increases HSF-1 driven luciferase reporter signal; hit rate 1.7% among 300,000; AID 504408; activation, % at 9 µM; NIH3T3-HGL HSF-1 luciferase reporter, MG132, 8 h; 100% = twice DMSO control signal;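 active means mean replicate activation of at least 50% with a set share of replicates each reaching 50%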;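 further: 0% = median of the neutral control wells and 100% = twice that signal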
# HSF1 inhib: HSF1 inhibition | NIH3T3-HGL HSE-luciferase, MG132-induced, luminescence 8 h; stronger effect = lower value | activity change, negative = inhibition, % at 7.5 µM (by protocol) | hit rate 0.77% among 300,000;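 active means more than half of replicate wells show activity change below -50%, luminescence cut by over half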;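 further: luciferase reports HSF-1 transcriptional activity via heat shock element; 0% = median of DMSO wells and -100% = zero luminescence signal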
# Vif inh: blocks HIV Vif function. HEK293T cells, Vif self-association by quenched fluorescence, imaging, 24 h. inhibition, % at 7.49 µM. hit rate 0.35% among 340,000. AID 602346; in the data active means inhibition above about 50%, passing the limit was not always enough
# esBAF inh: inhibitors of esBAF chromatin remodeling in mouse ES cells; Bmi1-luciferase knock-in reporter, 24 h; 100% = twice the neutral-well signal; reporter increase, % at 12.5 µM; hit rate 2% among 350,000; AID 602393; in the data active means activation above about 40%;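 further: 0% = median of the plate's neutral control wells and 100% = double that signal; a rise in the Bmi1 reporter signal indicates esBAF inhibition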
# The depositor's hits bear a star; x = not tested or not shown.
SMILES,HSF1 activator,HSF1 inhib,Vif inh,esBAF inh
O=[N+]([O-])c1cc(/C=N/Nc2nc3ccccc3[nH]2)c(O)cc1O,304.6*,247.4,x,x
CCCN(C)C[C@@H]1Oc2cc(-c3cncnc3)ccc2S(=O)(=O)N([C@H](C)CO)C[C@@H]1C,x,x,x,1.4
Cc1c(/C=N/NC(=O)c2sc3ccccc3c2Cl)cnn1C,9.7,-1.8,-6.7,14.0
CNC(=O)C[C@H]1CC[C@@H]2[C@H](COC[C@H](O)CN2S(=O)(=O)c2ccc(Oc3ccccc3)cc2)O1,x,x,x,-2.4
O=C(COc1cc(F)ccc1[N+](=O)[O-])N1N=C(c2cccs2)CC1c1ccco1 (stereo unspecified),x,x,-2.9,19.4
COc1cccc(/C=N/Nc2nc(C)cc(=O)[nH]2)c1OC,-0.3,0.9,x,7.8
COc1ccccc1NC(=S)N1CCN(C(=O)C2CCCO2)CC1 (stereo unspecified),-5.4,-7.7,64.3*,x
C[C@H]1CN([C@@H](C)CO)C(=O)c2cccc(NC(=O)c3cnccn3)c2O[C@@H]1CN(C)C(=O)NC1CCCCC1,x,x,x,-1.0
Cn1cc(-c2coc3c(C(=O)NCc4ccco4)cccc23)cn1,x,x,-3.4,72.0*
CC1CCCCN1CCCNC(=O)c1ccc2nc(N3CCCCC3)sc2c1 (stereo unspecified),-7.6,-8.3,x,58.5*
Cc1cccc(S(=O)(=O)N2CC[C@@H]3[C@H]2c2cc(C#Cc4cccc(F)c4)ccc2N[C@@H]3CO)c1,x,x,x,-0.2
O=C(CN1c2ccccc2Sc2ccccc21)N/N=C/c1ccc(Cl)cc1Cl,9.5,-1.5,-2.8,5.3
Cc1ccc(-n2nc(C)c3c(C)cc(=O)[nH]c32)cc1,0.4,-1.0,-3.7,10.9
O=C(C[C@@H]1CC[C@@H]2[C@H](COC[C@H](O)CN2Cc2ccncc2)O1)NCc1ccccc1Cl,x,x,x,-6.6
Cc1cc(C)c2sc(NC(=O)C3=COCCO3)nc2c1,54.2*,30.1,-8.3,23.7
CCn1nc(C(=O)N2CCc3ccccc3C2)c2ccccc2c1=O,5.1,-4.3,1.4,0.1
COCCCn1cnc2c(c1=O)c1nc3ccccc3nc1n2-c1ccc(C)cc1,7.6,3.4,11.5,2.3
COc1ccc(NC(=O)Nc2ccc3c(c2)[C@H]2C[C@@H](CC(=O)N4CCCCC4)O[C@@H](CO)[C@H]2O3)cc1,x,x,x,-0.9
COC(=O)c1cccc(C(=O)Nc2cnc3ccccc3c2)n1,x,x,-6.2,59.4*
CCOC(=O)C1=C(C)NC(=O)NC1c1ccc(N2CCC(c3ccccc3)=N2)cc1 (stereo unspecified),67.0*,27.0,13.7,-9.7
COc1ccc(-c2cn(-c3ccccc3)nc2CO)cc1,-90.7,-88.6*,7.6,39.2
C[C@@H]1CN([C@H](C)CO)C(=O)c2cc(C#CCC3CCCC3)cnc2O[C@H]1CN(C)C(=O)CN(C)C,x,x,x,-0.1
Cc1cc(C)nc(SC/C=C/c2ccccc2)n1,-10.2,-2.5,24.0,23.7
S=C(NCCC(c1ccccc1)c1ccccc1)Nc1ccccc1Cl,3.7,-0.1,-3.9,-3.0
COc1cc(/C=N/OCC(=O)NC23CC4CC(CC(C4)C2)C3)ccc1OCc1ccccc1,16.1,3.2,-9.1,62.1*
SMILES,HSF1 activator,HSF1 inhib,Vif inh,esBAF inh
O=C(N/N=C/C(Br)=C/c1ccccc1)c1cnccn1,258.8*,166.2,-11.8,49.7*
C[C@@H]1CN([C@@H](C)CO)C(=O)c2cc(-c3ccc(F)cc3)cnc2O[C@@H]1CN(C)C(=O)Nc1ccc(F)cc1,x,x,x,0.9
CC(/C=C1\SC(=S)N(CCC(=O)Nc2ccccc2O)C1=O)=C\c1ccccc1,-68.7,-69.1*,-3.9,-1.2
C[C@@H]1CCCCO[C@@H](CN(C)S(=O)(=O)c2ccc(F)cc2)[C@H](C)CN([C@@H](C)CO)C(=O)c2cc(NC(=O)Cc3ccccc3)ccc2O1,x,x,x,14.1
O=C(NCc1ccc(Cl)cc1)N1CCOCC1,2.7,-5.5,50.4*,1.1
C=CC[C@@H]1Cc2c(Br)ccc(Br)c2[C@@H](CC=C)N1,60.6*,34.4,-2.5,x
O=C(Nc1ccccc1)N[C@@H]1CC[C@@H](CCNS(=O)(=O)c2ccccc2F)O[C@@H]1CO,x,x,x,4.0
O=C(COC(=O)C1(c2ccccc2F)CCCC1)N1CCc2ccccc21,-64.4,-61.4*,-13.7,-0.6
CCn1c(SCc2nc3ccccc3s2)nnc1-c1ccccc1,21.0,21.8,-0.3,45.7*
COc1ccc(NC(=O)N(C)C[C@@H]2OCCCC[C@@H](C)Oc3ccc(N(C)C)cc3C(=O)N([C@@H](C)CO)C[C@H]2C)cc1,x,x,x,24.5
NC(=O)c1c(NC(=O)c2ccc(F)cc2Cl)sc2c1CCC2,-1.2,-18.3,-3.2,49.3*
COc1ccc(Br)cc1/C=N/NC(=O)c1ccc(COc2ccc3c(c2)CCC3)o1,15.6,17.3,-6.2,55.8*
c1ccc(Nc2nc(-c3ccccc3)ns2)cc1,59.3*,22.5,6.0,21.2
Clc1ccc(COn2c(-c3ccc(Cl)cc3)nc3ccccc32)cc1,60.5*,35.1,-9.7,-1.9
Cn1cc(Br)c(C(=O)Nc2sc3c(c2C(N)=O)CCCC3)n1,24.2,24.4,-4.8,67.2*
Cc1ccc(O)c(N=Cc2ccc(C)s2)c1,-1.2,-0.2,-10.7,58.6*
N/C(=N\OC(=O)c1cc(Cl)ccc1Cl)c1cccnc1,32.2,13.9,29.8,51.6*
Cn1cc(/C=N/n2cnc3sc4c(c3c2=O)CCCC4)c2ccccc21,-1.6,-5.8,3.7,x
Cc1ccc(-c2ccc([C@@H]3[C@H](CO)N4CCCCN(S(=O)(=O)c5ccccc5C)C[C@@H]34)cc2)cc1,x,x,x,2.9
O=C(NCCc1ccccc1)c1ccc(NC(=O)c2cccnc2)cc1,-15.6,4.7,-9.6,14.7
COc1ccc(NC(=O)CN(C)S(=O)(=O)c2ccc3c(c2)CCC(=O)N3)c(OC)c1,-89.8,-86.3*,5.4,-0.7
CC1=C(C(=O)Nc2ccc(C)cc2)C(c2ccc(C)o2)C2=C(CC(C)(C)CC2=O)N1 (stereo unspecified),-70.9,-62.2*,-0.8,-3.3
CO[C@@H]1CN(C)C(=O)c2ccc(NC(C)=O)cc2OC[C@@H](C)N(C(=O)CN(C)C)C[C@@H]1C,x,x,x,-27.6
O=C(Nc1cccc2ccccc12)c1ccc(Br)o1,x,x,x,-14.0
COc1ccccc1CNc1ccc([N+](=O)[O-])cc1C,55.0*,27.3,4.2,x
O=C(C[C@H]1C[C@@H]2c3cc(NS(=O)(=O)c4ccc(F)cc4)ccc3O[C@@H]2[C@@H](CO)O1)N1CCOCC1,x,x,x,-1.7
CCC(=O)N1C[C@@H](O)COC[C@H]2O[C@H](CC(=O)N3CCCCC3)CC[C@@H]21,x,x,x,0.8
Fc1ccc(Sc2nc(-c3ccccc3)nnc2C(F)(F)F)cc1,66.5*,42.9,-15.4,-3.8
Cc1noc(C)c1S(=O)(=O)Nc1ccc2c(c1)C(=O)N([C@H](C)CO)C[C@@H](C)[C@@H](CN(C)C)OCCCC[C@H](C)O2,x,x,x,-0.7
